# Laboratory results reported in PubChem BioAssay.
# Active and inactive are the calls of the source.
# Legend:
# [1] = binders of probe aFSTL3 on microarray, primary screen, stem cell growth factor project, biochemical, small-molecule microarray, fluorescence 635/667 (AID 1064); conditions: higher = more signal;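 further: measures binding of the biotinylated anti-FSTL3 antibody to printed compounds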
# [2] = binders from COS7 lysate, DM2A8 probe, primary screen, torsin A project, cell lysate, small-molecule microarray, fluorescence 635/667 (AID 1065); conditions: higher = more signal, COS7 lysate expressing mutant human TOR1A
# [3] = binders of probe aFGF2 on microarray, primary screen, stem cell growth factor project, biochemical, small-molecule microarray, fluorescence 635/667 (AID 1067); conditions: higher = more signal;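 further: measures binding of biotinylated aFGF2 protein to printed compounds on slides; z-score merges feature fluorescence and signal-to-noise across triplicate slides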
# [4] = binders of probe aFGF10 on microarray, primary screen, stem cell growth factor project, biochemical, small-molecule microarray, fluorescence 635/667 (AID 1071); conditions: higher = more signal;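 further: score merges 667 nm spot intensity and signal to noise from triplicate slides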
# [5] = biological target: Neurogenic locus notch homolog protein 2 (Homo sapiens) (UniProt Q04721); assay: Notch2 binders on small-molecule microarrays, primary screen, biochemical, small-molecule microarray, 635 nm fluorescence, stem cell growth factors (AID 1073); conditions: Notch2 binding, higher = more signal
# [6] = biological target: Pro-neuregulin-1, membrane-bound isoform (Homo sapiens) (UniProt Q02297); assay: NRG1 binders on small-molecule microarrays, primary screen, psychiatric disease protein project, biochemical, small-molecule microarray, fluorescence 635/667 (AID 1075); conditions: NRG1 binding, 635 nm fluorescence, higher = more signal;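 further: score combines 667 nm spot fluorescence with signal to noise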
# [7] = test system: Neuregulin-1 EGF-like domain; assay: binders of neuregulin-1 EGF-like domain, primary screen, biochemical, small-molecule microarray, 635 nm fluorescence (AID 1081); conditions: small-molecule microarray binding, higher = more signal;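 further: binding of the protein to compounds printed on small-molecule microarray slides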
# [8] = FRG1 promoter luciferase signal modulators, primary screen, FRG1 inhibition for FSHD, cell-based, C2C12 myotubes, firefly/Renilla luciferase, luminescence (AID 1084); conditions: higher = more signal, called active from +8 up or from −8 down
# [9] = binders of probe aFST on microarray, primary screen, stem cell growth factor project, biochemical, small-molecule microarray, fluorescence 635/667 (AID 1086); conditions: higher = more signal;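 further: score merges 667 nm fluorescence with signal-to-noise of each printed compound spot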
# [10] = binders of probe aHhip on microarray, primary screen, stem cell growth factor project, biochemical, small-molecule microarray, fluorescence 635/667 (AID 1087); conditions: higher = more signal;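 further: score merges spot fluorescence at 667nm with spot signal to noise ratio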
# [11] = test system: PRMT1 (protein arginine N-methyltransferase 1); assay: PRMT1 binders on small-molecule microarrays, primary screen, biochemical, small-molecule microarray, 635 nm fluorescence (AID 1088); conditions: small-molecule microarray binding, higher = more signal;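 further: binding of Prmt1 protein to compounds spotted on small-molecule microarray slides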
# [12] = yeast growth modulation, basal conditions, primary screen, YJM789 clinical isolate, OD600, 24 h (AID 1089);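 further: growth of clinical yeast isolate S. cerevisiae YJM 789 seeded 1000 cells per well; test concentration not given here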; conditions: S. cerevisiae YJM789 growth, higher = more signal, called active from +8 up or from −8 down
# [13] = fission yeast growth modulation, primary screen, strain 972, OD600, 24 h, no modulator (AID 1090);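 further: basal condition with compound alone and no growth modifier present; test concentration not given here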; conditions: S. pombe 972 growth, higher = more signal, called active from +8 up or from −8 down
# [14] = S. cerevisiae growth modulation with rapamycin, primary screen, strain BY4716, OD600, 96 h (AID 1091); conditions: higher = more signal, called active from +8 up or from −8 down; further: test concentration not given here
# [15] = biological target: Torsin-1A-interacting protein 2 (Homo sapiens) (UniProt Q8NFQ8); assay: LULL1 binders on small-molecule microarray, primary screen, cell lysate, human LULL1 lysate, 635/667 nm fluorescence (AID 1092); conditions: hLULL1 lysate binding, 635 nm fluorescence, higher = more signal;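 further: probe is lysate of COS7 cells overexpressing human LULL1; score merges per-feature 667 nm fluorescence with signal-to-noise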
# [16] = E. coli growth modulation, two-sided OD650, primary screen, E. coli filamentation project, strain DRC41, 24 h (AID 1093); conditions: OD650, 24 h, higher = more signal, called active from +8 up or from −8 down;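 further: MC1000 strain lacking acrAB efflux and sulA so SOS filamentation is blocked; test concentration not given here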
# [17] = small-molecule microarray binders of probe aLefty2, primary screen, biochemical, biotinylated probe, 635/667 nm fluorescence (AID 1094); conditions: higher = more signal;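 further: score merges spot fluorescence near 667 nm with spot signal-to-noise ratio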
# [18] = test system: Noggin (protein binding on small-molecule microarray); assay: Noggin binders on small-molecule microarray, primary screen, biochemical, 635/667 nm fluorescence (AID 1095); conditions: 635 nm fluorescence, higher = more signal;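 further: score merges 667 nm feature fluorescence with signal to noise over triplicate slides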
# [19] = biological target: Neurogenic locus notch homolog protein 3 (Homo sapiens) (UniProt Q9UM47); assay: NOTCH3 binders on small-molecule microarray, primary screen, biochemical, 635/667 nm fluorescence (AID 1096); conditions: NOTCH3 binding, 635 nm fluorescence, higher = more signal
# [20] = small-molecule microarray binders of probe aEGFR, primary screen, biochemical, biotinylated probe, 635/667 nm fluorescence (AID 1097); conditions: higher = more signal;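 further: probe is a biotinylated anti-EGFR antibody binding compounds printed on slides; score combines fluorescence near 667 nm and signal to noise of each spot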
# Chain of Neurogenic locus notch homolog protein 2 (Homo sapiens) (Q04721 whole entry, looked up, canonical isoform): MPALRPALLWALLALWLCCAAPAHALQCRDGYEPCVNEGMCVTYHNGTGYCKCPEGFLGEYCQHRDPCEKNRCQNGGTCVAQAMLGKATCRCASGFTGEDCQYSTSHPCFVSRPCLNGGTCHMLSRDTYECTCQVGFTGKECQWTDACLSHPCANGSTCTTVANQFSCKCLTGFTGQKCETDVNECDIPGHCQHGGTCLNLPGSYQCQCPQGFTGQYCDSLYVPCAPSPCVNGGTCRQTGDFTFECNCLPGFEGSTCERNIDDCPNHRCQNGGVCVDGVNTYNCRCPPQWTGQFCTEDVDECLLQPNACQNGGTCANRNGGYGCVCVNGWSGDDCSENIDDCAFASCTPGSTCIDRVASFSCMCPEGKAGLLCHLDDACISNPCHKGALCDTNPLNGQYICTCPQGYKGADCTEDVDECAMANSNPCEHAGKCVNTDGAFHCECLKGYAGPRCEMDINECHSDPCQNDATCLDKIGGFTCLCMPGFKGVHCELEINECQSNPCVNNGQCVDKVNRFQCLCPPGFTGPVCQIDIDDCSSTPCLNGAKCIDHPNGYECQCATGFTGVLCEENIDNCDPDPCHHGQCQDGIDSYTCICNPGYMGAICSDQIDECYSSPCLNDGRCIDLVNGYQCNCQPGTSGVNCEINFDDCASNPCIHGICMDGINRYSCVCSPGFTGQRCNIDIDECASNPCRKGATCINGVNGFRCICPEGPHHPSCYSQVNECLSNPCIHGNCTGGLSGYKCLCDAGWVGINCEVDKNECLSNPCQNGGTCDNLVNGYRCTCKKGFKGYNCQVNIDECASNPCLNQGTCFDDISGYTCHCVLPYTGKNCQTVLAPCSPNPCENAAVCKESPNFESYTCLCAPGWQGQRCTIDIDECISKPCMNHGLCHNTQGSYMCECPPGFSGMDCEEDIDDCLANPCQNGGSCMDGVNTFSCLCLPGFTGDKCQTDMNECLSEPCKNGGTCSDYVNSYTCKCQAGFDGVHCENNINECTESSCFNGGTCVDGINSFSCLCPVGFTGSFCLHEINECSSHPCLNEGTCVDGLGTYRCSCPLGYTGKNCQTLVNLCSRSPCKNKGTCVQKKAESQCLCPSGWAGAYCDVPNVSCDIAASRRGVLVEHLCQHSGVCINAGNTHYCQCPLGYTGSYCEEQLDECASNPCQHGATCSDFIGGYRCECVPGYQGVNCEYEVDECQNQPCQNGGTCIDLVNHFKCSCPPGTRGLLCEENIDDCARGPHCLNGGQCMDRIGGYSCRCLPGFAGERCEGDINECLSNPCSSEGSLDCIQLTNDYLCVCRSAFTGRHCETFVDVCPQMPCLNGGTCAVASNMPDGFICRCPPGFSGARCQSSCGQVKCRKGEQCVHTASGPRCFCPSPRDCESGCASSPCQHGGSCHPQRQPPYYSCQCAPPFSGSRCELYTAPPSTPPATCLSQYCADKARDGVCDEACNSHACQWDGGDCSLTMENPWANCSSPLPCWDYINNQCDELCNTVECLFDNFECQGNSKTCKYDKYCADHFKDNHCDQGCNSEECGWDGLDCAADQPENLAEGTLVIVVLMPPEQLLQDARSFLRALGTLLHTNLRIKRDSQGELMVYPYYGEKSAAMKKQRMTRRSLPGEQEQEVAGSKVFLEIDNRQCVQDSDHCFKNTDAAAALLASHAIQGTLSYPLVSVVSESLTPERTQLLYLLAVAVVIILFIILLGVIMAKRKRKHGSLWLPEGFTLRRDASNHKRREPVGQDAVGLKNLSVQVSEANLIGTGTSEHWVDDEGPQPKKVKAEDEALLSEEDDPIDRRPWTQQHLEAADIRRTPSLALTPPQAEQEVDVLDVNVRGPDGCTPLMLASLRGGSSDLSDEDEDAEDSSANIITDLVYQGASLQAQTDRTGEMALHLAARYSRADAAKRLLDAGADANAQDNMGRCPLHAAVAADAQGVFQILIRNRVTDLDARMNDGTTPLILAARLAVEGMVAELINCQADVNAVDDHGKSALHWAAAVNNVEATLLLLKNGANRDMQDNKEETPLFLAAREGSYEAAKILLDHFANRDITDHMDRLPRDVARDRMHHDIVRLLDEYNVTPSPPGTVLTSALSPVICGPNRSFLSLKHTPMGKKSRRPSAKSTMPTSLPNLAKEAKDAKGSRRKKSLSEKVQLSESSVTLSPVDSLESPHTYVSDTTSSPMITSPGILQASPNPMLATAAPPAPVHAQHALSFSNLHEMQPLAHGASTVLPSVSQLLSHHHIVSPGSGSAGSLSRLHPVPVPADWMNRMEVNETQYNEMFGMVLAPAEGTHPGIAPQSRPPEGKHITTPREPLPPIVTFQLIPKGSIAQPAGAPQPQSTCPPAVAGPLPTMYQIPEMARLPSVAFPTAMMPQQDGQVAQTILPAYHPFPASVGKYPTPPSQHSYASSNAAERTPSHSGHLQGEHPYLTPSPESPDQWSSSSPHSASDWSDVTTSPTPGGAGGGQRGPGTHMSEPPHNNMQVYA
# Chain of Pro-neuregulin-1, membrane-bound isoform (Homo sapiens) (Q02297 whole entry, looked up, the tested form may be a part, canonical isoform): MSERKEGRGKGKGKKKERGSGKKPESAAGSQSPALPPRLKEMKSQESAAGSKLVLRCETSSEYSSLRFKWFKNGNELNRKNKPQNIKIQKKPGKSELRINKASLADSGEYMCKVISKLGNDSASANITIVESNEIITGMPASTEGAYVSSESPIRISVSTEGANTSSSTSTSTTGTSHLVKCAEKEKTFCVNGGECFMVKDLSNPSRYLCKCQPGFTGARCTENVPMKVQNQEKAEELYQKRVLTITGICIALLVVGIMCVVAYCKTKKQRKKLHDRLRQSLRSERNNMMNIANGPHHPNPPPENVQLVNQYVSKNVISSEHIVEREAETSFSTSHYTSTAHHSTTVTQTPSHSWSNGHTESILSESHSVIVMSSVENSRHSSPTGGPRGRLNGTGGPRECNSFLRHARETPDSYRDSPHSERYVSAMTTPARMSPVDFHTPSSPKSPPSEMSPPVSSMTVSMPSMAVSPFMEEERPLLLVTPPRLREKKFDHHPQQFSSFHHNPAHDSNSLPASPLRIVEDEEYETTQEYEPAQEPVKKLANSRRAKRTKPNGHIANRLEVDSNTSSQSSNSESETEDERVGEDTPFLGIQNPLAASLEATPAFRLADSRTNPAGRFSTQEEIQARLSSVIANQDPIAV
# Chain of Torsin-1A-interacting protein 2 (Homo sapiens) (Q8NFQ8 whole entry, looked up): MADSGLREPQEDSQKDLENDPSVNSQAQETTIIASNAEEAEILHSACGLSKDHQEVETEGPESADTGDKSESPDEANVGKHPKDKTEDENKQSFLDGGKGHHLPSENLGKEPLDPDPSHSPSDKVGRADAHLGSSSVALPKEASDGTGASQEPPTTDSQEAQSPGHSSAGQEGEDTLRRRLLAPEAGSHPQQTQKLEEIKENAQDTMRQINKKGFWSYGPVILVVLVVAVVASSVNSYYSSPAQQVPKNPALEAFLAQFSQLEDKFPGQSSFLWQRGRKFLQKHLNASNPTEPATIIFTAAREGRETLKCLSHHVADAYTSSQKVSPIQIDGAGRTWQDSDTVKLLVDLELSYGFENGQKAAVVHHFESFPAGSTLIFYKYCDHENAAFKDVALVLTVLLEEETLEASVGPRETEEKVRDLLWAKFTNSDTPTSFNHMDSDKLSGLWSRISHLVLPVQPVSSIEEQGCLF
Structure (SMILES),composite z-score [1],composite z-score [2],composite z-score [3],composite z-score [4],composite z-score [5],composite z-score [6],composite z-score [7],z-score [8],composite z-score [9],composite z-score [10],composite z-score [11],z-score [12],z-score [13],z-score [14],composite z-score [15],z-score [16],composite z-score [17],composite z-score [18],composite z-score [19],composite z-score [20]
O=C(NC1CC1)[C@@H]1c2ccccc2C(=O)N(Cc2ccccc2C(F)(F)F)[C@H]1c1ccc(CO)cc1,-0.432,0.436,-0.116,0.39,0.693,0.988,1.26,-1.64 (inactive),0.336,-0.226,1.57,-0.541 (inactive),-1.77 (inactive),-0.731 (inactive),2.27,1 (inactive),-0.15,0.458,1.13,-0.039
O=C(NO)[C@]1(Cc2ccccc2)N=C(c2ccc(OCCCO)cc2)O[C@@H]1c1ccccc1,0.464,1.2,-0.246,-0.134,-0.66,0.545,-0.921,-1.62 (inactive),0.14,-0.0645,-0.269,-4.96 (inactive),-3.08 (inactive),-1.94 (inactive),-0.231,3.42 (inactive),0.0204,-0.0613,-1.1,-0.174
COc1ccc([Si](C)(C)[C@H]2[C@H](CC(=O)N(CCO)Cc3ccccc3)O[C@@]3(C(=O)N(Cc4ccc(N5CCOC5=O)cc4)c4ccccc43)[C@@H]2C)cc1,0.0147,0.285,-0.105,0.202,0.135,0.869,1.01,-2.95 (inactive),-0.158,-0.0618,0.92,0.473 (inactive),0.273 (inactive),3.26 (inactive),1.98,1.46 (inactive),-0.0595,0.821,0.361,-0.146
COc1ccc(CCNC(=O)[C@@]2(Sc3ccc(C)cc3)CC(=O)N(Cc3ccccc3)[C@@H]2c2ccc(CO)cc2I)cc1,-1.07,0.461,-0.187,-0.111,-0.0768,0.0114,0.388,-1.58 (inactive),-0.32,-0.616,0.471,0.44 (inactive),-1.66 (inactive),2.72 (inactive),1.87,0.485 (inactive),-0.337,-0.814,-0.915,-0.119
COc1ccc([Si](C)(C)[C@@H]2[C@@H](CCn3cc([C@H](O)c4ccccc4)nn3)O[C@]3(C(=O)N(C)c4c(Br)cc(C)cc43)[C@H]2C)cc1,0.114,0.301,-0.116,-0.246,-0.802,-0.115,-0.288,-2.54 (inactive),-0.43,0.154,-0.0221,-2.54 (inactive),-0.793 (inactive),0.406 (inactive),0.215,2.87 (inactive),-0.0295,0.0639,-0.707,0.0089
CC1CC/C=C\[C@H]2OC34C=CCN(C(C)C)C(=O)[C@H]3N(C(CO)C(C)C)C(=O)[C@@H]4C2C(=O)O1 (stereo not given in full),1.54,-0.267,-0.0985,-0.365,-0.662,-0.593,0.475,-0.416 (inactive),-0.422,-0.0994,-0.825,0.959 (inactive),-1.84 (inactive),-0.631 (inactive),1.55,2.14 (inactive),-0.0229,-0.684,-0.274,-0.154
CO[C@H]1O[C@H](CO)[C@@H](OC(=O)Nc2ccccc2)[C@H](OC(=O)Nc2ccccc2-c2ccccc2)[C@@H]1OC(=O)Nc1ccccc1-c1ccccc1,-0.711,0.606,-0.0141,0.901,1.49,1.7,1.31,-0.979 (inactive),0.325,-0.0346,1.53,1.17 (inactive),-0.271 (inactive),-0.471 (inactive),3.13,1.36 (inactive),0.0623,0.926,1.06,0.423
CCCCCN1CC=CC23O[C@@H]4/C=C\CCC(C)OC(=O)C4[C@H]2C(=O)N(CCCO)[C@@H]3C1=O (stereo not given in full),0.499,2.09,-0.128,-1.37,-1.28,1.57,1.15,0.356 (inactive),-0.61,-0.261,-0.418,-1.3 (inactive),-1.58 (inactive),-0.544 (inactive),0.818,1.77 (inactive),-0.441,-1.44,-1.17,-0.262
O=C(NCC(F)(F)F)[C@@H]1c2ccccc2C(=O)N(C2Cc3ccccc3C2)[C@H]1c1ccc(CO)cc1,0.833,-0.67,-0.0487,-0.514,-0.98,-0.0643,0.0014,-0.827 (inactive),-0.187,-0.353,-0.236,-0.62 (inactive),-1.06 (inactive),-0.501 (inactive),0.492,2.12 (inactive),0.107,-1.29,-0.844,-0.129
C=CC[C@@]1(C(=O)NCc2ccccc2)N=C(c2ccc(OCCCO)cc2)O[C@@H]1c1ccccc1,1.17,0.945,-0.0778,-0.523,-0.347,1.61,0.845,-2.56 (inactive),0.3,-0.191,1.29,-2.54 (inactive),-4.81 (inactive),12.3 (active),3.19,2.92 (inactive),0.195,-0.469,0.311,-0.147
O=C1c2ccccc2C(=O)c2cc([C@H]3Oc4ccccc4S(=O)(=O)N4CCC[C@@H]34)ccc21,0.238,-0.845,-0.128,-0.639,-1.09,-0.926,-1.64,-0.933 (inactive),-0.167,-0.353,-1.02,-1.31 (inactive),-1.33 (inactive),-0.462 (inactive),-0.629,2.81 (inactive),-0.276,-0.566,-0.259,-0.196
COC(=O)c1c(CC[C@@H](CO)NC(=O)Nc2ccc(OC)cc2)oc(C(=O)Cc2ccccc2)c1C(=O)OC,-0.211,0.469,-0.0924,0.411,0.704,0.191,1.03,-0.814 (inactive),-0.0409,-0.0672,0.477,1.54 (inactive),-1.21 (inactive),2.23 (inactive),0.478,1.85 (inactive),-0.0233,0.414,0.101,-0.0252
